Data from PubChem BioAssay (NCI).
The panel holds about 83,000 compounds, 20% with a hit somewhere; the sample as a whole holds those more often.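 Plates (96-well) were seeded with cells, treated with compound at one concentration, and incubated for 48 hours before percent growth was determined.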 Calls of active or inactive are those of the source. How the source made its calls: active means growth percent below 10; inactive means the rest.

How the values were obtained:
Experiment in all cases: NCI-60 one-dose screen, 48 h (100 = growth as untreated, 0 = no growth, -100 = all killed)
Details in all cases: 10 µM unless noted
[1] = tested on: NCI-H23 lung
[2] = tested on: NCI-H322M lung
[3] = tested on: HOP-62 NSCLC
[4] = tested on: NCI-H460 lung
[5] = tested on: HOP-92 NSCLC
[6] = tested on: NCI-H522 lung
[7] = tested on: A549/ATCC NSCLC
[8] = tested on: 786-0 renal
[9] = tested on: COLO 205 colon
[10] = tested on: DU-145 prostate
[11] = tested on: MALME-3M melanoma
[12] = tested on: MDA-MB-231 breast
[13] = tested on: SF-268 CNS
[14] = tested on: SF-295 CNS
[15] = tested on: SF-539 CNS
[16] = tested on: UACC-257 melanoma
[17] = tested on: M14 melanoma
[18] = tested on: HCT-15 colon
[19] = tested on: K-562 leukemia
[20] = tested on: RXF 393 renal

Measured: growth

Cc1ccc2[nH]c(=O)cc(-n3nncc3Cn3c4ccccc4c4ccccc43)c2c1
inactive: [1] 94.1% | [2] 97.6% | [3] 93.4% | [4] 102% | [5] 89.8% | [6] 93.9% | [7] 98.9% | [8] 101% | [9] 116% | [10] 102% | [11] 93.5% | [12] 97.6% | [13] 86.4% | [14] 98.9% | [15] 94% | [16] 97.5% | [17] 105% | [18] 99%

COC(=O)c1c2c(c(C)[n+]([O-])c1C)C(=O)C=C(NCc1ccccc1)C2=O
active: [1] -50% | [2] -5.71% | [3] 2.96% | [4] -13.1% | [5] -27.2% | [6] -26.1% | [7] -4.94% | [8] 4.63% | [10] -92.7% | [19] 1.96% | [11] -96.9% | [12] -26% | [20] -25.3% | [13] -4.22% | [14] -84% | [15] -90.2% | [16] -89.6% | [17] -80.1% | [18] -68.5%

COc1ccc(/C=C/C(=O)c2ccc(Nc3nc(NCCO)nc(Nc4ccc(Cl)cc4)n3)cc2)cc1
inactive: [1] 89.6% | [2] 93.6% | [3] 87.8% | [4] 61.7% | [5] 86.7% | [6] 71.6% | [7] 50.2% | [8] 63.9% | [10] 71.4% | [19] 62.3% | [11] 97.2% | [12] 70% | [20] 66.3% | [13] 65.7% | [14] 93.6% | [15] 74.9% | [16] 100% | [17] 67.9% | [18] 38.2%

CCCCCCCCCCCCCCn1cc(C2=C(c3coc4ccc(OC)cc34)C(=O)NC2=O)c2ccccc21
inactive: [1] 96% | [2] 99.7% | [3] 103% | [4] 98.5% | [5] 107% | [6] 90.3% | [7] 96.6% | [8] 97.6% | [10] 102% | [19] 121% | [11] 107% | [12] 111% | [20] 108% | [13] 98.8% | [14] 97.2% | [15] 103% | [16] 96.8% | [17] 98.7% | [18] 88.1%
